# Measurements: PubChem BioAssay (NCATS)
# Inconclusive results are not listed. Unmarked numbers belong to inactive results. Active and inactive are the calls of the source. The call rests on the fitted dose curve; in most records, active means well fitted cell-killing curve with a large enough effect; inconclusive means small, poorly fitted or top-dose-only effect; inactive means flat fitted curve, though single readings scatter.
# Assay: Cellular viability qHTS for adrenocortical cancer (ACC) cell line NCI-H295R (AID 1963990); further: nearly all actives have a fitted effect of over 60% in size;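 on activity change, negative = viability loss: 0% = DMSO only wells and -100% = full killing with cytotoxic reference compound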
# Details: CellTiter-Glo ATP luminescence, 48 h; series mostly up to 46.1 µM; activity change, negative = viability loss: at the top concentration
# Outline: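 IC50 and maximal efficacy derive from four-parameter logistic modelling of titration curves, with reads scaled between DMSO-only wells (0%) and doxorubicin hydrochloride (100% inhibition). Compounds spanned up to 46 uM over 48 h.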
Compound,Potency,"activity change, negative = viability loss"
C[C@H](NC(=O)/C(C#N)=C/c1cccc(Br)n1)c1ccccc1,28.2 µM (active),
CCN(C)S(=O)(=O)Nc1ccc(F)c(C(=O)c2c[nH]c3ncc(-c4cnc(C5CC5)nc4)cc23)c1F,28.2 µM (active),
Nc1cccc2c(N)cccc12,39.8 µM (active),
CC(C)(C)C(=O)C(Oc1ccc(Cl)cc1)n1ccnc1 (stereo unspecified),,-14.9%
C[N+]1(CC2COC(c3ccccc3)(C3CCCCC3)O2)CCCCC1 (stereo unspecified),,11%
CCCCCCCCCCCCCCCCOP(=O)([O-])OCC[N+](C)(C)C,23.1 µM (active),
O=C(Nc1ccc(Oc2ccc(Cl)cc2)c(Cl)c1)c1cc(I)cc(I)c1O,20.6 µM (active),
C#Cc1cccc(Nc2ncnc3cc4c(cc23)OCCOCCOCCO4)c1,11.2 µM (active),
CO/N=C(/C(=O)N[C@@H]1C(=O)N2C(C(=O)OCOC(=O)C(C)(C)C)=C(C)CS[C@H]12)c1csc(N)n1,,-29.9%
COc1ccc2[nH]c(S(=O)Cc3ncc(C)c(OC)c3C)nc2c1 (stereo unspecified),,-25.3%
COc1ccc2cc(C=O)ccc2c1,,3.87%
O=c1cc(-c2ccccc2)oc2ccccc12,,-14.3% [at 92.7 µM]
N#Cc1c(N)nc(N)nc1N[C@H](c1nc2c(F)ccc(Cl)c2c(=O)n1-c1cccnc1)C1CC1,22.4 µM (active),
O=C(NOCC(O)CO)c1cc(Br)c(F)c(F)c1Nc1ccc(I)cc1F (stereo unspecified),15.8 µM (active),
CN(C(=O)CN(CCO)CC(=O)N(C)C(C)(C)Cc1ccccc1)C(C)(C)Cc1ccccc1,23.1 µM (active),
CCCCCCCCCCOCC(O)CN (stereo unspecified),18.4 µM (active),
